Screening results deposited in PubChem BioAssay by National Center for Advancing Translational Sciences (NCATS).
Only some compounds are listed: those with a hit (about 5.1% of all), similar ones and a draw of the others.
PNC inhibitor: inhibitors of perinucleolar compartment assembly. PC3M PTB-GFP, PNC prevalence imaging, 16 h; active compounds read low. activity change (PNC), negative = inhibition, % at 10 µM. 140,000 tested, 3.1% active. AID 2417;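 active = readout at or below -70, meaning at least 70% loss of cells showing the perinucleolar compartment, a nuclear body marking cancer cells; inconclusive = readout between -30 and a set limit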;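 note: plate controls were DMSO wells for no effect and camptothecin positive control wells for full effect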
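Read-out is percentage of cells bearing a perinucleolar compartment, from automated 20x imaging of fixed, Hoechst-stained PC3M PTB-GFP cells. Cells were seeded 4 h, then exposed 16 h to compound (23 nl of library stock) in duplicate plates.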
Tau FP inhib: tau fibrillization inhibition (FP) | K18 P301L tau heparin fibrillization, Alexa594 FP, 6 h | Potency, µM (highest dose often 57.7 µM), inactives show at the highest dose activity, negative = inhibition, most hits filed as inhibitors | 280,000 tested, 0.39% active | AID 1468; note: potency is the fitted concentration of half-maximal effect; nearly all actives have a fitted effect of over 55% in size
Target sequence (P10636 561-689 P618L limits assumed): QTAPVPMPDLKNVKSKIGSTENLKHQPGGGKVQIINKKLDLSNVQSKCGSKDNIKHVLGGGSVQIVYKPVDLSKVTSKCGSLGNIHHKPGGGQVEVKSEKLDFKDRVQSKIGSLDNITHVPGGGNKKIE
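Human tau K18 […] P301L fragment, 15 uM unlabeled plus 0.24 uM Alexa 594-labeled tau (final), with compound and 20 uM heparin in 100 mM sodium acetate pH 7; 6 hr at 37 C, then Alexa 594 FP read.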
JMJD2E inh: JMJD2E (human) inhibition; JMJD2E catalytic domain, FDH-coupled NADH fluorescence (FDH is formaldehyde dehydrogenase); 230,000 tested, 1.6% active; Potency, µM (highest dose often 57.1 µM), without a hit: top-dose activity change, negative = inhibition, actives largely listed as inhibitors; active = well fitted inhibition curve with a large enough effect, not every such curve was filed as active; inconclusive = small, poorly fitted or top-dose-only effect, or another doubt; inactive = no such curve, though single readings can be large or run the other way;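 note: potency is the fitted concentration of half-maximal effect; 0% = wells with enzyme and -100% = buffer wells without enzyme; nearly all actives have a fitted effect of over 50% in size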
Tau ThT inhib: tau fibrillization inhibition (ThT binding) | P10636 | recombinant tau K18 P301L, heparin-induced fibrillization, ThT fluorescence | Potency, µM (titrated, usually from 57.4 µM), inactives show at the highest dose activity, negative = inhibition, usual class: inhibitors | 270,000 tested, 2.1% active; note: potency is the fitted concentration of half-maximal effect; nearly all actives have a fitted effect of over 55% in size
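Tau K18 P301L fragment (15 uM unlabeled plus 0.24 uM Alexa 594-labeled) in 100 mM sodium acetate pH 7 with compound, fibrillization induced by 20 uM heparin for 6 hr at 37 C. Thioflavin T (30 uM) added, fluorescence read after 1 hr (ex 450, em 510 nm).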
NPSR antagonist: neuropeptide S receptor (human) antagonism, cAMP; Q6W5P4; Potency, µM (titrated, usually from 38.3 µM), inactives show top-dose activity change, negative = inhibition, actives largely listed as inhibitors; 220,000 tested, 1% active; CHO-NPSR cells, cAMP TR-FRET, antagonist mode; AID 1461; note: potency is the fitted concentration of half-maximal effect; nearly all actives have a fitted effect of over 50% in size
Target sequence (Q6W5P4 whole entry, looked up): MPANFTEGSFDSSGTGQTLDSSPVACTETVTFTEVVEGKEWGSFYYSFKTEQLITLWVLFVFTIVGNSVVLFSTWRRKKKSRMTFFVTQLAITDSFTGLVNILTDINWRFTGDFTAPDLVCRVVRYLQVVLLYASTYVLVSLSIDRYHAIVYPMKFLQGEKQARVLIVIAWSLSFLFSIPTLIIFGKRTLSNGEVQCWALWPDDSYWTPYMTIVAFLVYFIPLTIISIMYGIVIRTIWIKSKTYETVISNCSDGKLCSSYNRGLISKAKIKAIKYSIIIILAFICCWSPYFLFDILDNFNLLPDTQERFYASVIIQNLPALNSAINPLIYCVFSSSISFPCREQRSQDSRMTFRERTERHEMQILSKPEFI
Tau fluor counter: counter-screen for tau fibril formation inhibitors; 280,000 tested, 0.93% active; Potency, µM (top dose mostly 57.7 µM), for inactives: at the top dose activity change, negative = decrease; AID 1463; tau K18 P301L Alexa594 fluorescence, heparin fibrillization; note: potency is the fitted concentration of half-maximal effect; nearly all actives have a fitted effect of over 55% in size
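Human tau K18 P301L (15 uM unlabeled, 0.24 uM Alexa 594-labeled) in 100 mM sodium acetate pH 7 with 20 uM heparin, 6 hr at 37 C. ThT 30 uM added, 1 hr ambient; Alexa 594 FP and total fluorescence read at 555/632 nm.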
Active calls of the source: *; ? = inconclusive; . = not tested or not shown; [ ] = remark or other dose. Unless noted, calls come from the whole dose curve; as a rule, active = well fitted curve in the direction sought with a large enough effect; inconclusive = small, poorly fitted or top-dose-only effect, or another doubt; inactive = no such curve, though single readings can be large; an effect the other way counts as inactive or inconclusive. Unless noted, % is set by controls: 0 for no effect and ±100 for the full control effect.

SMILES	PNC inhibitor	Tau FP inhib	JMJD2E inh	Tau ThT inhib	NPSR antagonist	Tau fluor counter
CC1=C/C(=C/N(C)C)C(=O)O1	.	?	2%	?	0%	-14%
O=C(Nn1c(O)c(C=C2N=c3ccccc3=N2)sc1=S)c1ccccc1	17	-2%	1%	14µM*	-15%[46.1 µM]	14µM*[quencher]
Cc1cc(S(=O)(=O)Nc2ccccc2C(=O)O)ccc1Cl	-117*	3%	-3%	3%	-10%[46.1 µM]	0%
CC1=CC(c2ccccc2)n2nc(NS(=O)(=O)c3ccc(C)cc3)nc2N1 (centres undefined)	-10	?	10%	11µM*	-9%[46.1 µM]	?
N#CC(=C=[N-])C1=C(C#N)C(c2ccccc2F)C([n+]2ccccc2)C(O)(C2CC2)N1 (centres undefined)	-9	-1%	?	?	?	-25%
O=C(/C=C/c1cccs1)Nc1nc(-c2ccccc2)cs1	15	?	-25%	-6%	-17%[46.1 µM]	?
O=C(c1cc(-c2cccc(O)c2)on1)N1CCOCC1	-85*	3%	2%	-1%	0%[46.1 µM]	5%
CCOc1ccc(C(c2c(O)cc(C)n(Cc3ccco3)c2=O)N2CCN(c3ccccc3)CC2)cc1 (centres undefined)	.	-16%	.	?	.	2%
O=C(CCC1N=C2c3ccccc3N=C(SCC(=O)Nc3ccccc3F)N2C1=O)NCc1ccccc1 (centres undefined)	.	-8%	.	-4%	.	-12%
COCCOC(=O)C1=C(C)Nc2cc(=O)[nH]c(=O)n2C1c1cccc([N+](=O)[O-])c1 (centres undefined)	-109*	6%	1%	-5%	-4%	-21%
CCOc1ccccc1C(=O)NC(C)c1ccc2c(c1)OCO2 (centres undefined)	-103*	2%	-6%	-3%	-11%[46.1 µM]	-1%
CCOc1cc(CNc2ccc3cn[nH]c3c2)ccc1OC	-26	4%	?	?	1%[46.1 µM]	?
CCN(CC)c1ccc(CC(=O)NC(C)Cc2ccccc2)cc1 (centres undefined)	-106*	10%	1%	-6%	-15%[46.1 µM]	-5%
O=C1C2=CC[C@H]3C(=O)N(c4cccc(Oc5ccccc5)c4)C(=O)[C@@H]3[C@@H]2[C@H](O)[C@@H]2O[C@H]12	.	?	.	?	.	-11%[11.6 µM]
Cc1[nH]c2ccccc2c1/C=N\NC(=O)CNc1ccc2c(c1)OCO2	?	-2%	-13%	16µM*	-6%	?
COC(=O)C1CCN(Cc2ccc(OCCCN3CCN(c4ccc([N+](=O)[O-])cc4)CC3)cc2)CC1	.	8%	-2%	4µM*	-18%	-8%
O=C(NCC(c1ccco1)S(=O)(=O)c1cccs1)c1ccc(C(F)(F)F)cc1 (centres undefined)	.	-8%	.	-4%	.	-23%
CCOC(=O)c1c(S(=O)(=O)N2CCC(C(=O)NCc3cccc(C)c3)CC2)c(C)n(C)c1C	.	1%	.	11%	.	5%
Cn1c(=O)[nH]c(=O)c2c1nc(N1CCOCC1)n2Cc1ccccc1	.	1%	.	6%	.	5%
C=CCSc1nnc2nc3c(nn12)c1cc(C)ccc1n3CC=C	?	3%	-3%	28µM*	?	-5%
COC(=O)/C(=C\C(=O)c1ccc([N+](=O)[O-])cc1)Nc1ccc(OC)cc1	.	?	-12%	3.2µM*	-5%	?
OC(C#CCN1CCCC1)c1ccccc1 (centres undefined)	-87*	-2%	-2%	-6%	-1%[46.1 µM]	-8%
CCc1ccc2nc(SCC(=O)Nc3ccccc3N3CCOCC3)c(C#N)cc2c1	.	?	-25%	-7%	-41%	-19%
CCC(CC)c1nnc(NC(=O)[C@@H](NC(=O)c2cccc(C)c2)C(C)C)s1	-97*	5%	-8%	-14%	-33%	-3%
COc1cccc(/C=N/NC(=O)CSc2nnc(C)n2-c2ccccc2)c1O	34	-7%	28µM*	-13%	-16%[46.1 µM]	-10%
SMILES	PNC inhibitor	Tau FP inhib	JMJD2E inh	Tau ThT inhib	NPSR antagonist	Tau fluor counter
CCOC(=O)c1c(C)oc2c1c(CN1CCN(C(=O)OCC)CC1)c(O)c1ccccc12	49	?	25µM*	?	-5%	?
COC(=O)c1c(C)sc(-c2c(-c3ccc4c(c3)OCCO4)[nH]c3[nH]c(=O)[nH]c(=O)c23)c1O	.	?	.	?	.	20µM*[quencher]
CN=Cc1nc(-c2ccccc2)oc1O	5	2%	-13%	-12%	9%	-9%
C(=N\Nc1nc2ccccc2[nH]1)/c1cccc2nccnc12	.	3%	?	.	-1%	-29%
FC(F)(F)c1cc(NC(=S)Nc2ccc3ccccc3c2)cc(C(F)(F)F)c1	.	0%	?	-15%	.	?
CCc1ccccc1NC(=O)C(C#N)Cc1cccnc1 (centres undefined)	-82*	9%	0%	-1%	8%	1%
CCCCCCCCCCCCCCCC[n+]1ccc(C(N)=O)cc1	-26	7%	-13%	-18%	-45%	8%
CC(=O)Nc1ccc(N/C=C/C(=O)c2ccco2)cc1	?	4%	5%	10µM*	2%[46.1 µM]	-18%
Cc1nc(N2CCCCC2)c2c(C)c(C(=O)Nc3ccccc3C(F)(F)F)sc2n1	.	-3%	?	-20%	-50%	-18%
CCOC(=O)c1c(NC(=O)C2C3C=CC(CC3)C2C(=O)O)sc(C)c1CC (centres undefined)	-4	4%	-11%	-3%	-36%	10%
Cc1nnc(N/N=C/c2cccc(OCc3ccc(Cl)c(Cl)c3)c2)n1N	-26	-13%	?	13µM*	21%	25µM*[quencher]
CC(=O)Cn1ncc(Br)c(Br)c1=O	.	?	-2%	?	-18%	-9%
CCc1ccc(NC(=O)Cn2ccn(-c3ccc(OC)cc3)c(=O)c2=O)cc1	.	-1%	.	-15%	.	-6%
COc1cc2nc3c(c([Si](C)(C)C(C)(C)C)c2cc1OC)Cn1c-3cccc1=O	.	2%	-4%	?	.	-17%
O=C(O)Cn1nc(-c2ccccc2)oc1=O	-24	4%	-1%	12%	-14%[46.1 µM]	2%
NS(=O)(=O)c1ccc(CCN2C(=O)/C(=C\c3ccc(Cl)cc3)SC2=S)cc1	-84*	-3%	6%	?	-18%	-14%
CCOc1cc(CNc2ccc(O)cc2)ccc1OCc1ccc(Cl)cc1Cl	-4	22µM*	4.5µM*	13µM*	-24%[46.1 µM]	?
CC(=O)Nc1cc(N2C(=O)CCC2=O)ccc1Cl	-82*	7%	6%	4%	10%	9%
CCCCNS(=O)(=O)c1ccc2nc(SCC(=O)Nc3cccc(F)c3)[nH]c2c1	-98*	-13%	8%	-7%	-5%	-29%
COC(=O)CCC(=O)OC1(C)C(=O)C2=COC(c3ccc(OC)cc3)=CC2=C(Br)C1=O (centres undefined)	.	?	4%	13µM*	8%	-10%
CC(CC(=O)Nc1ccc(F)cc1)S(=O)(=O)c1cc2c3c(c1)CCN3C(=O)CC2 (centres undefined)	.	-3%	.	3%	.	1%
